# Tau fluor counter – counter-screen for tau fibril formation inhibitors; tau K18 P301L Alexa594 fluorescence, heparin fibrillization; Potency, µM (titrated, usually from 57.7 µM), for the others: at the top dose activity change, negative = decrease; 280,000 tested, 0.93% active; further: potency means the concentration at half of the fitted maximal effect; on the % scale 0 is the no-effect control and ±100 the full control effect; nearly all actives have a fitted effect of over 55% in size
#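 Human K18 P301L tau (15 uM unlabeled plus 0.24 uM Alexa 594-labeled, final) in 100 mM sodium acetate pH 7 was mixed with compound and 20 uM heparin and incubated 6 hr at 37 C.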
# Tau ThT inhib – tau fibrillization inhibition (ThT binding). 270,000 tested, 2.1% active. Potency, µM (highest dose often 57.4 µM), for inactives: top-dose activity, negative = inhibition, most hits filed as inhibitors. AID 1460. P10636. recombinant tau K18 P301L, heparin-induced fibrillization, ThT fluorescence; further: potency means the concentration at half of the fitted maximal effect; on the % scale 0 is the no-effect control and ±100 the full control effect; nearly all actives have a fitted effect of over 55% in size
# Target sequence (P10636 561-689 P618L limits assumed): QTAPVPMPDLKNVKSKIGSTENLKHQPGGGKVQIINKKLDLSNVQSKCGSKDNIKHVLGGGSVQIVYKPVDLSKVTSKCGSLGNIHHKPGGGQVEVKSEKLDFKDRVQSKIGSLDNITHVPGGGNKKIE
#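 Recombinant human tau K18 fragment […] carrying P301L, 15 uM unlabeled plus 0.24 uM Alexa 594-labeled, was fibrillized with 20 uM heparin in 100 mM sodium acetate pH 7 for 6 hr at 37 C; 30 uM ThT fluorescence read after 1 hr.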
# NPSR antagonist – neuropeptide S receptor (human) antagonism, cAMP. CHO-NPSR cells, cAMP TR-FRET, antagonist mode. Potency, µM (series often up to 38.3 µM), inactives show top-dose activity change, negative = inhibition, most hits filed as inhibitors. 220,000 tested, 1% active. Q6W5P4; further: potency means the concentration at half of the fitted maximal effect; on the % scale 0 is the no-effect control and ±100 the full control effect; nearly all actives have a fitted effect of over 50% in size
# Target sequence (Q6W5P4 whole entry, looked up): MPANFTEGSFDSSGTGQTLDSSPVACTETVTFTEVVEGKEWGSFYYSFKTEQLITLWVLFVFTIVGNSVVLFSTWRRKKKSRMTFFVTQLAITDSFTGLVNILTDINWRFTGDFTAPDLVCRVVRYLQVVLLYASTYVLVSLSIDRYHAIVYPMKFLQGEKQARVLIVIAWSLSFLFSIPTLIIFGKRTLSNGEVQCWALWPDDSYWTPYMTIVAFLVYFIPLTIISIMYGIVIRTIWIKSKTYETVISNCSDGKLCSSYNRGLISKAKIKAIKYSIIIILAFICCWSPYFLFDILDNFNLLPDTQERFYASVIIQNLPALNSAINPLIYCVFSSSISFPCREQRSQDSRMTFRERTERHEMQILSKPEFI
# Luc counter – Kinase-Glo luciferase inhibition (counter-screen); AID 1379; 200,000 tested, 0.28% active; Kinase-Glo luciferase, ATP luminescence, 8 min; Potency, µM (doses to about 38.3 µM), for inactives: at the highest dose activity change, negative = inhibition, usual class: inhibitors; Q27757; further: potency means the concentration at half of the fitted maximal effect; on the % scale 0 is the no-effect control and ±100 the full control effect; nearly all actives have a fitted effect of over 60% in size
#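 Light output from Kinase-Glo luciferase with luciferin and 10 uM ATP in 50 mM imidazole pH 7.2, KCl, MgCl2, Tween 20, BSA; compound pin-delivered, 8-min ambient incubation, then luminescence read.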
# Tau fibril FP – tau fibrillization inhibition (FP) | K18 P301L tau heparin fibrillization, Alexa594 FP, 6 h | Potency, µM (series often up to 57.7 µM), for the others: at the top dose activity, negative = inhibition, hits mostly inhibitors | 280,000 tested, 0.39% active | AID 1468; further: potency means the concentration at half of the fitted maximal effect; on the % scale 0 is the no-effect control and ±100 the full control effect; nearly all actives have a fitted effect of over 55% in size
#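 Quantitative HTS format: compounds meet 15 uM recombinant K18 P301L tau and Alexa 594-tau tracer in 100 mM sodium acetate pH 7; 20 uM heparin triggers fibrillization at 37 C over 6 hr; FP gives the signal.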
# Tau fibril TEM – Blocks tau fibril formation, electron microscopy. 45 tested, 70% active. AID 1719. fibril grade (0 = clumped fibrils, 4 = only tiny pieces) (test concentration not listed). recombinant tau K18 P301L fibrillization, TEM grading; active compounds read high. shares compounds with Tau ThT inhib;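 active means compounds whose electron micrographs showed tau fibrils broken into shorter filaments or fragments, graded high on fibril breakup; inconclusive means micrographs gave an unclear fibril picture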
# tau sediment – inhibitors of human tau fibrillization, sedimentation test | recombinant tau K18 P301L (four-repeat tau fragment), sedimentation SDS-PAGE densitometry | 110 tested, 50% active | inhibition, % at 100 µM | shares compounds with Tau ThT inhib | AID 1720; in the data active means inhibition above about 40%; inconclusive means no clear call, values can overlap the other calls; inactive means below about 18%
# Starred values were filed as active, the others as inactive; ? = inconclusive; / = no result given; ! = a repeat was not active; [ ] = dose if it differs, or a comment. Shown are actives, neighbours in structure and some others; about 3.3% of the full set was active somewhere. Unless noted, the call rests on the fitted dose curve; in most records, active means well fitted curve in the direction sought with a large enough effect; inconclusive means small, poorly fitted or top-dose-only effect, or another doubt; inactive means no such curve, though single readings can be large; an effect the other way counts as inactive or inconclusive.
SMILES,Tau fluor counter,Tau ThT inhib,NPSR antagonist,Luc counter,Tau fibril FP,others
O=c1[nH]c2c(s1)C(c1cccnc1)C1C3CCC(C3)C1S2 (stereo unspecified),-23%,/,4%,/,-3%,
CC1=NN(c2ccccc2)C(=O)/C1=C\C=C1/N(C)c2ccccc2C1(C)C,?,2.2µM*,-33%,-9%,?,
NC[C@H](O)c1ccc(O)c(O)c1,?,4µM*!,10%[46.1 µM],-1%,6.3µM*!,Tau fibril TEM=3*;tau sediment=75*
O=C1c2ccccc2C(=O)C1(c1ccccc1)N1CCN(c2cccc(C(F)(F)F)c2)CC1,-20%,-13%,/,/,?,
CCn1c2ccccc2c2cc(C3C(C#N)=C(N)Oc4n[nH]c(COC)c43)ccc21 (stereo unspecified),?,16µM*,?,2%,-17%,
COC(=O)C1=C(C)N(Cc2ccc(C)cc2)C(=O)/C1=C\c1ccc(O)c(OC)c1,?,14µM*,-22%[46.1 µM],-3%,?,
Cc1ccn2c(Nc3ccccc3)c(-c3c[nH]c4ccccc34)nc2c1,11µM*[quencher],?,/,/,?,
O=C(Cn1ncc2c3ccccc3n(Cc3cccc(Cl)c3)c2c1=O)NC1CCCCCC1,-10%,-17%,/,/,3%,
CCc1ccc(S(=O)(=O)Nc2cc(SCC(=O)O)c(O)c3ccccc23)cc1,?,3.2µM*,-12%,-3%,8.9µM*,Tau fibril TEM=4*;tau sediment=77*
Cc1ccc(Nc2sc(C(=O)c3ccccc3)c(N)c2C(=O)Nc2ccc(Cl)cc2)cc1,?,?,/,/,-3%,
Cc1[nH]c2ccccc2c1/C=C/C(=O)c1ccccc1,18µM*[quencher],?,-28%,-1%,4%,
O=C(Nc1nnc(S(=O)(=O)Nc2ccccc2)s1)C1CCCCC1,?,?,/,/,-18%,tau sediment=10
Cc1csc(=Nc2c(C)n(C)n(-c3ccccc3)c2=O)n1Cc1ccccc1,0%,-11%,-15%[46.1 µM],-4%,7%,
O=C1C(Nc2ccccc2)=C/C(=N/S(=O)(=O)c2cccs2)c2ccccc21,8.9µM*[quencher],3.5µM*,-55%,?,?,
Cc1[nH]c2ccccc2c1N=Nc1cc(C(=O)O)cc(C(=O)O)c1,-8%,?,-9%,2%,0%,
c1ccc(-c2csc(Nc3cccnc3)n2)nc1,-19%,?,-6%[46.1 µM],0%,3%,
NC(=O)c1nn(-c2ccccc2)c(=O)c2c(N)scc12,/,/,/,/,/,tau sediment=89*
O=S(=O)(c1ccc(N=C2NN=C(c3cc(F)ccc3F)CS2)cc1)N1CCOCC1,?,6.3µM*,7%,/,?,Tau fibril TEM=3*;tau sediment=44*
Cc1c(C(=O)NCCN(C)C)oc2c1-c1nn(Cc3ccccc3Cl)cc1CC2,-24%,?,/,/,-7%,
Nc1nn(-c2ccccc2)c(=O)c2c(N)scc12,/,/,/,/,/,tau sediment=86*
Cc1ccccc1CS(=O)(=O)Cc1ccc(C(=O)NCc2ccc(F)cc2)o1,-8%,4%,/,/,-3%,
O=C(COC(=O)c1cc(S(=O)(=O)NCc2ccccc2)ccc1O)c1cc2ccccc2o1,-29%,-13%,25%,/,-16%,
COc1cccc(CNc2cccc3cccnc23)c1O,?,28µM*,22%[46.1 µM],-3%,?,Tau fibril TEM=2*;tau sediment=?
S=c1[nH]c(-c2ccccc2)cn1/N=C/c1ccccc1Br,-22%,?,-49%,1%,16%,
O=C(NCc1cccnc1)c1nn(-c2ccc(F)cc2)nc1CO,-11%,-9%,/,/,-3%,
SMILES,Tau fluor counter,Tau ThT inhib,NPSR antagonist,Luc counter,Tau fibril FP,others
O=C(CS(=O)(=O)c1cccc2nsnc12)Nc1ccc(F)cc1,-10%,-7%,/,/,-7%,
COC(=O)c1cc2occc2n1Cc1nc(-c2ccccc2)oc1C,-6%,0%,/,/,-10%,
COc1cc(Cl)c(NS(=O)(=O)c2ccc3c(c2)CC(C)N3C(=O)C2CCC2)c(OC)c1 (stereo unspecified),-26%,-13%,/,/,10%,
CN(C)C(=O)c1ccc(-c2cc[nH]c(=O)c2N)cc1,/,/,/,/,/,Tau fibril TEM=0;tau sediment=48*
Cn1[nH]c(CSc2ccc(Cl)cc2)cc1=O,?,?,-5%,1%,?,tau sediment=16
Cc1ccc(S(=O)(=O)N(C)c2nc3ccccc3[nH]c2=S)cc1,-24%,1.1µM*,-13%,/,?,Tau fibril TEM=0;tau sediment=?
COc1cccc2c1nc(C)c1cc(C)oc12,-7%,-11%,0%[46.1 µM],-2%,-1%,
CCCCc1nc2c(c3c1C[C@H](C)OC3)CN(C(=O)NCCc1c[nH]c3ccccc13)CC2,7%[11.6 µM],16%[11.5 µM],/,-4%[7.66 µM],3%[11.6 µM],
Cc1cc(C)n2ncc(/C(N)=N/OC(=O)Nc3ccccc3)c2n1,-19%,?,4%[7.67 µM],/,-5%,
Nc1ccc(N=Nc2ccc(-c3ccc(O)cc3)cc2)c2ccc(S(=O)(=O)O)cc12,/,/,/,-12%[7.66 µM],/,
Cc1cc2c(N)cccc2nn1,?,3.2µM*,?,-12%,?,Tau fibril TEM=3*;tau sediment=64*
Nc1c(-c2ccncc2)cc[nH]c1=O,/,/,/,/,/,Tau fibril TEM=0;tau sediment=55*
COc1ccc(NC(=O)C2CCN(S(=O)(=O)c3c(C)noc3/C=C/c3cccs3)CC2)cc1Cl,-18%,5%,/,/,16µM*,tau sediment=8
CC1CCCCN1S(=O)(=O)c1ccc(C(=O)Nc2sccc2C(N)=O)cc1 (stereo unspecified),?,6%,1.6µM*,-8%,?,
CC(=O)NCC(=O)OCc1ccc([N+](=O)[O-])cc1,5%,10%,11%,5%,0%,
Cc1c(NC(=O)/C(C#N)=C/c2ccc(-c3ccc(Cl)c(Cl)c3)o2)c(=O)n(-c2ccccc2)n1C,-17%,16µM*,-5%,0%,8%,
Cc1ccc(C(=O)/C=C/c2cn(CC(O)CN3CCOCC3)c3ccccc23)cc1 (stereo unspecified),-23%,?,11%,-1%,6%,
Cc1ccc(-n2ncc3c(Nc4ccc(Oc5ccccc5)cc4)ncnc32)c(C)c1,?,?,/,/,-11%,
COC1(OC)N=C(NC(=O)Nc2ccccc2)C2(C#N)C(c3ccccc3)C12C#N (stereo unspecified),-25%,20µM*,-4%[46.1 µM],-2%,?,
